Active and inactive are the calls of the source. Rule for the calls: active = hit-call score of the fitted dose curve at least 0.9, where 1 is the maximum; inactive = score below 0.9.
Each molecule was assayed against human JAK2 Tyrosine Kinase, JAK2 (gene 3717) (UniProt O60674) (assay: ERF_FR_ENZ_hJAK2: Eurofins (ERF) Enzymatic Radiometric [Km ATP] KinaseProfiler LeadHunter Assay for human JAK2 Tyrosine Kinase).
Chain of human JAK2 Tyrosine Kinase, JAK2 (gene 3717) (O60674 whole entry, looked up): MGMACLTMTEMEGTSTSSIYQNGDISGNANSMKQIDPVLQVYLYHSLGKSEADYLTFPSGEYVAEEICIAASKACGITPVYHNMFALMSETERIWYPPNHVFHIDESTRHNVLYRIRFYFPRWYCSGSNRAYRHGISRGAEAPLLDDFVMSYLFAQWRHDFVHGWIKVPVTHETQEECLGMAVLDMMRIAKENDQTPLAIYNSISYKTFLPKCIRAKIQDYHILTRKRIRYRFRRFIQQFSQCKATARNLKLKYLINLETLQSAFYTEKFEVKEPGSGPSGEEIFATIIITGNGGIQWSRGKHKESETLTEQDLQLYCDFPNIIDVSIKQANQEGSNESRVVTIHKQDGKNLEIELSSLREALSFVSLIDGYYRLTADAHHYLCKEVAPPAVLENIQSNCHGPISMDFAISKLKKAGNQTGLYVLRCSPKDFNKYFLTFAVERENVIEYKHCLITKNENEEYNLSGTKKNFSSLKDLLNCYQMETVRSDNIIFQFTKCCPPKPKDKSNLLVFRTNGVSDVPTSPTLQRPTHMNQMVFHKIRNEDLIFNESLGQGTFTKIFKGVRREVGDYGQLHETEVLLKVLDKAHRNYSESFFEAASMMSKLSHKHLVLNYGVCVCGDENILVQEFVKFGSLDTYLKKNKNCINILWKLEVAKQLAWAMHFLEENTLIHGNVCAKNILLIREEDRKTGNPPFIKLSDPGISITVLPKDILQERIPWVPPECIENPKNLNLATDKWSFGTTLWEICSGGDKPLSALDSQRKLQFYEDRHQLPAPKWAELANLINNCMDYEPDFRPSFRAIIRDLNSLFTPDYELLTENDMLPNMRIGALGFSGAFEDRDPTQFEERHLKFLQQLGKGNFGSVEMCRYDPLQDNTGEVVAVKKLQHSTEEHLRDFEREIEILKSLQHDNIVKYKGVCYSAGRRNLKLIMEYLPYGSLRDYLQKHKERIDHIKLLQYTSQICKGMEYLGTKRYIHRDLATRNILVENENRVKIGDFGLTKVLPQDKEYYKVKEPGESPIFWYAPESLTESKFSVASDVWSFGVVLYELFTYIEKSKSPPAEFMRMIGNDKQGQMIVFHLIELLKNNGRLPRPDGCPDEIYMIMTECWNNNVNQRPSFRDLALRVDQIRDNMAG
Protocol: ERF_FR_ENZ_hJAK2 is a biochemical, single-readout assay that uses extracted gene-proteins in a cell-free assay. Measurements were taken 1 hour after chemical dosing in a 96-well plate. See JAK2 Human TK Kinase Enzymatic LANCE Assay [Km ATP], Cerep.ERF_FR_ENZ_hJAK2 is an assay component calculated from the ERF_FR_ENZ_hJAK2 assay. It is designed to measure enzyme activity using a type of enzyme reporter as detected by fluorescence intensity with LANCE technology.Data from the assay component ERF_FR_ENZ_hJAK2 was analyzed at the assay endpoint, ERF_FR_ENZ_hJAK2, in the positive analysis fitting direction relative to DMSO as the negative control and baseline of activity. Using a type of enzyme reporter, loss-of-signal activity can be used to understand changes in enzymatic activity as they relate to gene JAK2. To generalize the intended target to other relatable targets, this assay endpoint is annotated to the kinase intended target family, where the subfamily is non-receptor tyrosine kinase.
JAK2 (h) is incubated with 8 mM MOPS pH 7.0, 0.2 mM EDTA, 100 uM […], 10 mM MgAcetate and [gamma-33P]-ATP (specific activity and concentration as required). The reaction is initiated by the addition of the Mg/ATP mix. After incubation for 40 minutes at room temperature, the reaction is stopped by the addition of phosphoric acid to a concentration of 0.5%. […]
For `O=C(/C=C/c1ccc(O)cc1)CC(=O)/C=C/c1ccc(O)cc1`, the AC50 was 2510 nM (active).

Reference: PubChem BioAssay AID2284099 (EPA ToxCast)
